Results taken from PubChem BioAssay AID1347385 (Zoeller Lab, School of Medicine, Boston University, 2020).
Hit rate of the full screen: of about 20,000 compounds, about 85 (0.4%) were called active.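 Rule for the calls: active = cell survival signal 2 SD away from solvent-only control wells, confirmed on one or two retests; inactive = the rest.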 This excerpt belongs to a sample that is enriched for actives.

Assay: phospholipid synthesis inhibitors, CHO cells, primary screen, ZR-82 cells, Enamine library, screen 3 (AID 1347385);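 note: 3 h compound exposure then viability read about one day after UV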
Conditions: ZR-82 CHO cells, pyrene fatty acid UV survival, CellTiter Blue, peroxisome-deficient CHO-K1 mutant line, plus DGAT-1, DGAT-2 and ACAT inhibitors; at 10 µM unless noted

Row | SMILES | outcome
1 | O=C(CSc1ncnc2sc3c(c12)CCC3)N1CCCCC1 | inactive
2 | Cc1nnc(NC(=O)NCC2(C)CC(NC(=O)Nc3nnc(C)s3)CC(C)(C)C2)s1 (stereo not drawn) | inactive
3 | FC(F)Oc1ccc(Cl)c(C2Nc3ccccc3-c3nc4ccccc4n32)c1 (stereo not drawn) | inactive
4 | CC(=O)c1c(C)[nH]c(C(=O)OCC(=O)c2cc(C)n(CC3CCCO3)c2C)c1C (stereo not drawn) | inactive
5 | O=C1C=CC(=O)N1c1ccc(Br)cc1 | inactive
6 | O=S(=O)(Nc1ncccn1)c1ccc(NC(=S)Nc2cccnc2)cc1 | inactive
7 | COc1ccc(C2=NN3C(C2)c2ccccc2OC32CCCC2)c(OC)c1 (stereo not drawn) | inactive
8 | O=C1NC(c2ccc3ncccc3c2)C(C(=O)c2cccnc2)C(O)(C(F)(F)F)N1 (stereo not drawn) | inactive
9 | Cc1cc(C)nc(N/N=C/c2ccncc2)n1 | inactive [setting not given]
10 | C=CCn1c(SCc2c(C)noc2C)nc2sc3c(c2c1=O)CCC(C)C3 (stereo not drawn) | inactive
11 | CC1CNC(=O)NC1=O (stereo not drawn) | inactive
12 | O=S(=O)(c1ccc(F)c(F)c1)N1CCN(c2ccc(O)cc2)CC1 | inactive
13 | S=C(Nc1ccc(Cl)c(Cl)c1)NC12CC3CC(CC(C3)C1)C2 | inactive
14 | O=C(COC(=O)CCNC(=O)NC12CC3CC(CC(C3)C1)C2)NCC(F)(F)F | inactive
15 | FC(F)(F)C(=NC1(C(Cl)(Cl)Cl)Oc2ccccc2O1)Nc1ccccn1 | inactive
16 | Nc1nnc(SCC(=O)O)s1 | inactive
17 | O=S1(=O)N=C(N2CCC(c3nc4ccccc4o3)CC2)c2ccccc21 | inactive
18 | O=C1OC(c2ccccc2)=N/C1=C\c1ccc(C(F)(F)F)cc1 | inactive
19 | CC1CCN(C2=NS(=O)(=O)c3ccccc32)CC1 | inactive
20 | C=CCNC(=S)NN=C1c2ccccc2-c2ccccc21 | inactive
21 | CC(C)=CCC/C(C)=C/C=N/Nc1ccc([N+](=O)[O-])cc1 | inactive [setting not given]
22 | O=C(NC(O)C(Cl)(Cl)Cl)C12CC3CC(CC(C3)C1)C2 (stereo not drawn) | inactive
23 | FC(F)Sc1nc(-c2ccc(Br)cc2)nc2ccccc12 | inactive
24 | COC(=O)CNC(=O)c1ccc([N+](=O)[O-])o1 | inactive
25 | S=C(NCCc1ccccc1)N/N=C1\CC2CC=CC12 (stereo not drawn) | inactive [setting not given]
26 | O=C(NC1CCCCCCC1)c1ccc(=O)[nH]c1 | inactive
27 | O=C1CCC(C(=O)OCC(=O)c2ccc(Br)s2)=NN1 | inactive
28 | O=C1CN(Cc2csc(-c3cccs3)n2)CCN1 | inactive
